The list is not random: actives were taken first. Their share in the collection is about 0.81%.
LRH-1 inv ag = suppresses constitutive activity of human LRH-1; 360,000 tested, 0.13% active; inhibition, % at 3.6 µM; HEK293T StAR-luciferase reporter, LRH-1 transfected, 24 h; O00482;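 active = inhibition above the mean inhibition of all tested compounds plus 3 SD, cut at about 73% in these data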;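 note: 0% = DMSO wells and 100% = reporter-only cells lacking LRH-1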
COUP-TFII inh = blocks human COUP-TFII nuclear receptor | P24468 | HEK293T NGFI-A luciferase reporter, luminescence | inhibition, % at 8.6 µM | 370,000 tested, 0.7% active | AID 686940;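 active = inhibition above a per-plate cutoff, mean inhibition of test wells between control levels plus 3 SD, cut at about 38% in these data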;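 note: cells cotransfected with COUP-TFII expression vector driving the NGFI-A reporter; 0% = median of COUP-TF2 test wells and 100% = reporter-only cells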
SRC3 inh = human NCOA3 inhibition | Q9Y6Q9 | HEK293 GAL4-SRC3 luciferase reporter, luminescence | inhibition, % at 3.6 µM | 360,000 tested, 0.17% active | AID 588352;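 active = inhibition above a per-campaign cutoff, the mean of all compounds plus 3 SD, cut at about 60% in these data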;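 note: 0% = DMSO-treated cells and 100% = gossypol-treated cells at 36 µM; higher means less SRC3-driven luciferase light from the GAL4 reporter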
NCOA1 inh = inhibits human SRC1 coactivator | 360,000 tested, 0.12% active | Q15788 | inhibition, % at 3.6 µM | HEK293 GAL4-SRC1 luciferase reporter, luminescence;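 active = inhibition above the campaign mean plus 3 SD, with each screening campaign given its own cutoff, cut at about 60% in these data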;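 note: 0% = DMSO treated cells and 100% = gossypol at 36 µM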
SRC2 inh = inhibits human steroid receptor coactivator 2; Q15596; HEK293 GAL4-SRC2 luciferase reporter, luminescence; inhibition, % at 9 µM; 370,000 tested, 0.17% active; AID 651957;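 active = inhibition above the mean inhibition of all tested compounds plus 3 SD, set per campaign, cut at about 52% in these data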;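 note: 0% = DMSO treated cells and 100% = cells given Gossypol at 36 µM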
VP16 Luc counter = counter-screen for COUP-TFII antagonists: inhibitors of VP16; 2,500 tested, 25% active; inhibition, % at 8.5 µM; AID 687007; shares compounds with COUP-TFII inh; HEK293 Gal4-VP16 luciferase reporter, luminescence; in the data active = inhibition above about 13%
NR2F2 inh conf = confirmation of human COUP-TFII (NR2F2) inhibitors. AID 687008. 2,500 tested, 45% active. HEK293 NGFI-A luciferase reporter, luminescence. shares compounds with COUP-TFII inh. inhibition, % at 8.5 µM;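 active = mean inhibition over three repeats above a set limit taken from the earlier primary screen, cut at about 38% in these data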;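 note: 100% = cells given the luciferase reporter alone without the COUP-TF2 vector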
Active calls of the source: *; . = no result shown.

SMILES	LRH-1 inv ag	COUP-TFII inh	SRC3 inh	NCOA1 inh	SRC2 inh	VP16 Luc counter	NR2F2 inh conf
Cc1ccc(CNC(=O)c2ccc(N3CCCC3=O)cc2)cc1	-12	-5	3	3	-7	.	.
C/C(=C\CNc1ncnc2nc[nH]c12)CO	15	-5	13	-4	16	.	.
O=C(O)CCCc1nc(-c2ccc(Cl)cc2)no1	12	44*	13	3	40	32*	14
COc1ccc(C(=O)/C=C/c2cc(C(=O)O)cc3c2OCOC3)c(O)c1	-1	6	13	11	-28	.	.
CCCN1CCC(=O)N([C@H](CSc2ccc(Br)cc2)c2ccccc2)CC1	-13	-20	-22	-24	0	.	.
COc1ccc(N2CCN(C(=O)COc3ccc4ccccc4c3)CC2)cc1	15	1	-15	-1	17	.	.
CN(NC(=O)C(=O)NCc1ccco1)C(=O)NC1CCCCC1	.	-23	.	.	11	.	.
CCN(CC)S(=O)(=O)c1cccc(NC(=O)c2ccc(Br)cc2)c1	-6	39*	22	-3	11	-6	2
O=C(OC12CCCN(C1)/C(=C/c1ccncc1)C2)c1ccco1 (centres undefined)	.	38*	.	.	2	5	23
CCN(CC)c1ccc(NS(=O)(=O)c2cn(C)c(=O)n(C)c2=O)c(C)c1	15	78*	-7	-2	-20	-13	-7
CC[n+]1ccc(/C=C/c2c[nH]c3ccccc23)cc1	47	51*	38	28	16	4	28
CCOc1ccc(S(=O)(=O)N2CCN(S(=O)(=O)c3ccc(C(C)=O)cc3)CC2)cc1	-6	-3	13	-2	19	.	.
COc1ccccc1N1CCN(C(=O)CSc2nnc3n2C(C)(C)Cc2ccccc2-3)CC1	26	63*	39	9	28	4	45*
CCC(C)[C@H]1COCCS(=O)(=O)N1Cc1ccc(Br)cc1 (some centres undefined)	-6	19	20	-4	7	.	.
CCN1CCN(c2ccc(NC(=O)COc3ccc([N+](=O)[O-])cc3)cc2)CC1	4	2	23	-32	8	.	.
Cc1cc(C)c(C#N)c(SCc2nnc(-c3ccccc3)o2)n1	87*	81*	79*	80*	67*	57*	92*
O=C(NCc1ccco1)c1cc(S(=O)(=O)NC2CC2)ccc1Br	15	2	6	-1	11	.	.
CC1CCc2nc(NC(=O)CSc3nc4ccccc4o3)sc2C1 (centres undefined)	47	43*	48	29	20	31*	68*
CCOc1ccc(-c2cc(CCCC(=O)N3CCN(c4ccc(OC)cc4)CC3)no2)cc1	20	28	10	-15	37	.	.
O=C(c1ccccc1)c1nn(-c2ccc(Cl)cc2)c(=O)cc1C(F)(F)F	85*	40*	64*	26	69*	50*	62*
COc1ccc(C)cc1Nc1n[n+](-c2ccccc2)c(-c2c(OC)ccc3ccccc23)s1	3	43*	29	-8	13	2	28
Cc1ccc(S(=O)(=O)NCc2ccncc2)cc1C	30	60*	19	-5	8	15*	57*
O=C(Nc1ccc(S(=O)(=O)N2CCCCC2)cc1)c1ccc(CN2CCc3ccccc3C2)cc1	60	70*	-3	16	16	18*	80*
COC(=O)N/N=C(\C)c1ccccc1Br	-5	-6	18	-9	-7	.	.
COc1ccc(NC(=O)C(Cl)=C(Cl)Cl)cn1	-1	12	-10	-22	23	.	.
SMILES	LRH-1 inv ag	COUP-TFII inh	SRC3 inh	NCOA1 inh	SRC2 inh	VP16 Luc counter	NR2F2 inh conf
COc1ccc(C(=O)c2ccc(Cl)cc2)c2ccccc12	6	2	4	14	-15	.	.
Cc1nc(SCC(=O)c2cccs2)c2oc3ccccc3c2n1	-95	-40	-66	-75	-66	.	.
COc1cc(CSc2nnnn2-c2ccc(C)cc2)cc(OC)c1OC	49	69*	23	16	14	0	54*
CN(C)C(CNC(=O)c1cc(S(=O)(=O)N(C)c2ccccc2)ccc1Cl)c1cccs1 (centres undefined)	-22	41*	10	12	7	9	15
COc1ccccc1-c1cc2nc(-c3ccccc3)cc(N3CCN(C(=O)c4ccoc4)CC3)n2n1	36	87*	29	24	14	10	60*
CCC(C)(C)C1CCC(=NNS(=O)(=O)c2ccc(C)c([N+](=O)[O-])c2)CC1 (centres undefined)	-9	1	17	-4	5	.	.
CCOC(=O)C1=CN(CC2CCCCC2)CCC1=O	21	-13	-20	-13	-19	.	.
CN(C)NC1=CC(=[N+]2CCCC2)CC(C)(C)C1	6	-14	24	-2	-4	.	.
COC(=O)C1=C(C(=O)OC)[C@@]2([C@@H](Cc3ccc(C)cc3)Nc3ccccc3)C=C[C@@H]1O2	.	81*	.	.	.	31*	28
CC1=NN(c2nc3ccccc3[nH]2)C(=O)/C1=C/N(C)C	-4	.	4	-15	.	.	.
CCn1cc(C(=O)NC2CCCc3c2cnn3-c2cccc(C)c2C)cn1 (centres undefined)	-1	64*	-111	-26	13	-4	50*
Nc1ncnc2c(C3OC(CO)C(O)C3O)scc12 (centres undefined)	96*	67*	84*	66*	51	22*	23
Oc1cccc2cc(Nc3ccccc3)cnc12	90*	55*	69*	57	14	-9	46*
COc1cccc(-n2cc(CN(C)Cc3nc(Cc4cccc(F)c4)no3)cn2)c1	2	5	16	-3	10	.	.
CCOC(=O)c1ccccc1NC(=O)CN1CCC(n2nnc3cc(C(F)(F)F)ccc32)CC1	2	-5	3	7	-49	.	.
Cc1cc(/C=N/n2cnnc2)c(C)n1-c1ccc(OCc2ccccc2F)cc1	-70	-6	-18	-49	-10	.	.
CC(C)(C)OC(=O)NCCCCCc1cn([C@@H](CO)C(=O)NCCCCCCCCCCC(=O)N2CCN(C(=O)OC(C)(C)C)CC2)nn1	48	69*	72*	53	54*	-6	79*
CCCn1c(SCC(=O)Nc2cccc(F)c2)nc(O)cc1=O	-4	4	5	-5	21	.	.
CCOC(=O)C1CCCCN1C(=O)CCc1c(C)nc2cc(-c3ccccc3)nn2c1C (centres undefined)	0	52*	21	-2	70*	-13	20
COc1ccccc1-c1cc2nc(-c3ccccc3)cc(N3CCN(C(=O)c4ccco4)CC3)n2n1	19	94*	34	43	37	13	76*
O=C(c1ccco1)N1CCCC(c2nc(-c3ccc(S(=O)(=O)NCc4ccccc4)cc3)no2)C1 (centres undefined)	16	51*	8	-7	21	-4	21
Oc1ccc(Nc2nc(N3CCCC3)c3ccccc3n2)cc1	8	9	52	47	-100	.	.

Source: PubChem (The Scripps Research Institute Molecular Screening Center)
